Several values for one entry are separate records, joined by “and”; a condition that tells them apart may be missing. Equal entries are not always repeated. Compounds without any hit were thinned out: in the full panel of roughly 83,000, 20% have a hit.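 Values shown are percent growth following 48 h exposure of cells in 96-well plates to a single concentration of compound; below 10 was considered active.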 Activity calls are given as the source filed them.

The first test concerns SN12C renal. Briefly: NCI-60 one-dose screen, 48 h (100 = growth as untreated, 0 = no growth, -100 = all killed). To be noted: 10 µM. On the procedure:
Growth inhibition of the SN12C human tumor cell line is measured as a screen for anti-cancer activity. Cells are grown in 96 well plates and exposed to the test compound for 48 hours. Compounds are tested at a single concentration, which is 10^-5 M for most compounds. The reported endpoint is percent growth (GI% or GIPRCNT), where numbers from 0 - 100% represent growth inhibition, and numbers from -100% - 0 represent cell death. For example, a value of 40 represents 60% growth inhibition. A value of 0 means no net growth occurred over the course of the experiment. A value of -40 indicates 40% of cells at the beginning of the experiment died by the end of the experiment. A value of -100 means all cells are dead at the end of the experiment.
NCI-60 Human Tumor Cell Lines Screen was performed using the standard one-dose NCI protocol, which is described in more detail at https://dtp.cancer.gov/discovery_development/nci-60/default.htm.
Compounds with GIPRCNT values below 10 were considered active. Activity score was based on GIPRCNT using the following formula: […]
Score is 0 for GIPRCNT values of 100 or above, 50 for GIPRCNT values of 0, and 100 for GIPRCNT values of -100.
For `COc1ccc(Cl)cc1C(=O)NCCc1ccc(S(=O)(=O)NC(=O)NC2CCCCC2)cc1`, the growth was 91.4% (inactive) and 93.8% (inactive).

Regarding `CC(C)(C)c1cc(NC(=O)Cc2ccc(-c3cnc4cc(-c5cnn(CCN6CCOCC6)c5)ccc4n3)cc2)no1`, the growth is 7.01% (active). Take `Cc1[nH]c(-c2nc3ccccc3[nH]2)c(C)c1C(=O)NC(C)C1CCCCC1` (stereo not given): the growth was 86.1% (inactive).

Still in this test, the particulars now being: 10 µM unless noted.
With `O=C1OC2(c3ccccc31)c1ccc(O)c(O)c1Oc1c2ccc(O)c1O`, the growth was 98.8% (inactive) and 103% (inactive). The same measure, in the same setting: to `O=C(O)c1cc(C(=O)O)cc([N+](=O)[O-])c1` belongs 107% (inactive); to `O=[N+]([O-])c1ccc2nc3c4ccccc4c4ccccc4c3nc2c1`, 81.9% (inactive). `CCOC(=O)c1sc(N)nc1-c1ccccc1`: the growth was 104% (inactive). As to `O=[N+]([O-])c1ccccc1/C=N\Nc1ccccc1`, the growth was 84.9% (inactive) and 87.6% (inactive).

Take `CNc1cc(-c2cccc(OC(F)(F)F)c2)nc2ccc(N3CCCC3)cc12`: the growth is -18.5% (active) and -44.5% (active) and -23.2% (active). `O=C(CCc1ccc(O)cc1)N/N=C/c1cc(Br)ccc1O`: the growth is 63.7% (inactive).

`OC(COc1cccc2ccccc12)CN1CCN(c2ccc(Cl)cc2)CC1` (stereo not given): the growth was 98.5% (inactive) and 97.8% (inactive). Consider `CN(C)c1ccc(C(=C2C=CC(=[N+](C)C)C=C2)c2ccccc2Cl)cc1`, for which the growth was -42% (active) and -50.3% (active). As for `Cc1ccc(S(=O)(=O)Nc2ccc3cc([N+](=O)[O-])ccc3c2[N+](=O)[O-])cc1`, the growth is 74.7% (inactive) and 91.6% (inactive). As for `Nc1cc(-c2cccc(OC(F)(F)F)c2)nc2ccc(N3CCCC3)cc12`, the growth is 25.8% (inactive) and 27.9% (inactive) and 25.9% (inactive). Turning to `C#CCN(C)Cc1ccccc1`, the growth is 95.7% (inactive) and 82.5% (inactive). With `CC1=CCC2CC1C2(C)C` (stereo not given), the growth is 103% (inactive) and 94.4% (inactive).

For the molecule `CC(=O)Nc1ccc(O)cc1`, the growth is 90.2% (inactive) and 102% (inactive) and 108% (inactive).

Take `CN(Cc1ccccc1)Cc1ccccc1`: the growth is 101% (inactive). For the molecule `CC(=O)NC(Cc1ccccc1)C(=O)Oc1ccc2ccccc2c1` (stereo not given), the growth is 103% (inactive) and 98.9% (inactive). The same measure, in the same setting: the figure for `O=C(O)CN(CCN(CC(=O)O)CC(=O)O)CCN(CC(=O)O)CC(=O)O` is 1.71% (active) and 99.1% (inactive) and 101% (inactive); for `CCC(=O)C(CC)c1cccc(OC)c1` (stereo not given) it is 112% (inactive). Take `CN(C)c1ccc(C(Cc2ccc3ccccc3n2)Cc2ccc3ccccc3n2)cc1`: the growth was 48.7% (inactive) and 81.6% (inactive). Same read-out and setting: to `COc1ccccc1/C=N\N=C(N/N=C/c1ccccc1OC)N/N=C/c1ccccc1OC` belongs 77.2% (inactive) and 28.4% (inactive); to `CC1=C[C@H]2c3c(c(O)c(O)c4oc5cc(O)cc(O)c5c(=O)c34)[C@H](c3cc(O)c(O)c4oc5cc(O)cc(O)c5c(=O)c34)[C@H]2C(C)(C)C1`, 9.13% (active) and -8.98% (active); to `CCN(CC)CCC(CNc1c2ccc([N+](=O)[O-])cc2nc2cc(OC)c(OC)cc12)c1ccccc1` (stereo not given), -27.1% (active) and -91.6% (active). Take `CCN1CCN(CCNc2nccc(-c3c(-c4cccc(O)c4)nc4sccn34)n2)S1(=O)=O`: the growth is 75.8% (inactive) and 66.7% (inactive).

Regarding `CC(C)N=c1cc2n(-c3ccc(Cl)cc3)c3ccccc3nc-2cc1Nc1ccc(Cl)cc1`, the growth is 16.9% (inactive) and 25.6% (inactive) and 1.46% (active). In the case of `CC(=O)C(/C=N/C(N)=O)=C(/C)O`, the growth is 105% (inactive). Same read-out and setting: the figure for `O=C(CN1CCN(c2cc3c(cc2F)c(=O)c(C(=O)O)cn3C2CC2)CC1)Nc1ccc(Cl)cc1` is 90.1% (inactive) and 90.6% (inactive). In the case of `CCCCCN(CCCCC)CC(O)c1cc2c(c3ccccc13)CCCC2` (stereo not given), the growth is 72.1% (inactive) and 75.1% (inactive). Take `CCCCOc1cc(C(=O)NCCN(CC)CC)c2ccccc2n1`: the growth was 86.7% (inactive) and 93.5% (inactive).

As for `O=[N+]([O-])c1ccccc1N(S(=O)(=O)c1ccccc1)S(=O)(=O)c1ccccc1`, the growth was 102% (inactive) and 99.2% (inactive).

Take `CC(=O)c1ccccc1O`: the growth was 98.1% (inactive) and 104% (inactive) and 98.7% (inactive). Still for that read-out and setting: to `CN1CCN(Cc2occc(=O)c2O)CCN(C)CCN(Cc2occc(=O)c2O)CC1` belongs 87.9% (inactive) and 82.7% (inactive); to `CCOc1ccc2c(S(=O)(=O)O)cccc2c1[N+](=O)[O-]`, 106% (inactive) and 103% (inactive); to `CC(=O)Nc1cccc2c1CCCC2`, 103% (inactive) and 100% (inactive). Still for that read-out and setting: to `CC1(C)[C@@H](OC(=O)CCC(=O)O)CC[C@]2(C)[C@H]3C(=O)C=C4[C@@H]5C[C@@](C)(C(=O)O)CC[C@]5(C)CC[C@@]4(C)[C@]3(C)CC[C@@H]12` belongs 102% (inactive) and -19.1% (active).

The test is the same for the next values; noted with them: 30 µM.
With `CC(C)(C)c1cc(NC(=O)Cc2ccc(-c3cnc4cc(-c5cnn(CCN6CCOCC6)c5)ccc4n3)cc2)no1`, the growth is 6.88% (active).

Still in this test, the particulars now being: 100 µM.
For the molecule `COc1ccc(Cl)cc1C(=O)NCCc1ccc(S(=O)(=O)NC(=O)NC2CCCCC2)cc1`, the growth is 71.4% (inactive). With `Cc1[nH]c(-c2nc3ccccc3[nH]2)c(C)c1C(=O)NC(C)C1CCCCC1` (stereo not given), the growth is -89.7% (active).
